The whole screen tested about 1,200 compounds, of which about 650 (54%) were called active. Another 5% or so got no clear call; they are omitted.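 The calls were made as follows: active = signal-lowering curve whose fitted half-maximal concentration is at or below ten times the top valid dose tested; inconclusive = flat curve with 30 to 70% inhibition, or poor fit; inactive = signal increase, flat within 30%, or potency beyond limit.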 So high a share suggests a set chosen from earlier hits. These entries were drawn from the full list. Measured potencies and affinities stand elsewhere.
Test: EBV LMP1 TES2 canonical NF-kB signalling blockers – cell-based, HEK293, luciferase, cherry-pick, dose response (AID 588343);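 also: 0% = median of neutral control wells and -100% = MG132 positive control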
Details: HEK293 LMP1 TES2 NF-kB luciferase reporter, 16 h; series mostly up to 35 µM; activity change, negative = inhibition: at the top concentration

Activity change, negative = inhibition, inactive:
Cc1ccnc(N/C=C(/NC(=O)c2ccccc2)C(=O)N/N=C\c2ccc(F)cc2)n1 -17.7%, O=C(Nc1nnc(N2CCCCCC2)s1)c1cc(-c2ccc(Br)cc2)on1 -2.98%, COc1ccc(-c2cc(C(F)(F)F)n3nc(C(=O)N4CCOCC4)nc3n2)cc1 -11.3%, COCCCNC(=O)CN1C(=O)COc2ccc(S(=O)(=O)N3CCOCC3)cc21 7.21%, CCCSc1nc2cc(S(=O)(=O)N3CCOCC3)ccc2n1CC 13.1%, CN(C)CCN(Cc1ccc(Cl)cc1)c1ccccn1 17.7%, COc1ccc(CC(C)NCC(O)c2ccc(O)c(NC=O)c2)cc1 (stereo unspecified) 22.3%, CCOC(=O)C1=C(C)NC(C)=C(C(=O)OCC)C1c1cn(-c2ccccc2)nc1-c1ccco1 26.1%, O=C(Nc1cc(S(=O)(=O)N2CCOCC2)ccc1Cl)c1ccncc1 -7.69%, O=C(CSc1nnc(-c2cccc(S(=O)(=O)N3CCOCC3)c2)n1C1CCCCCC1)NCc1ccccc1 14.6%, N=c1c(-c2nc3ccccc3[nH]2)cc(C(=O)c2cccs2)nn1-c1ccccc1 42.9%, Cc1cc(NC(=O)c2ccc(C)s2)n(-c2nc3ccccc3[nH]2)n1 1.12%, CCCC(=O)NCCCc1nc2ccccc2[nH]1 -10.5%, O=c1cc(Cl)nc2ccccn12 -6.86%, COc1ccc2[nH]c3c(=O)n(CCCCC(=O)N4CCC(C(N)=O)CC4)c(=S)[nH]c3c2c1 4.91%, O=C(Cc1ccc(Cl)cc1)NCC(=O)N1CCCCC1 -5.16%, Cc1ccccc1N(C(=O)c1snc(C(N)=O)c1N)C(C(=O)NC1CCCCC1)c1ccc(O)cc1 (stereo unspecified) 47.4%, S=C1SCN(Cc2ccccc2)CN1Cc1ccco1 -12.8%, CCOc1cc(/C=C2/C(=N)N3N=C(CC)SC3=NC2=O)ccc1OC(=O)c1ccco1 -2.03%, COc1ccc(CCC(=O)Nc2ccc(C)c([N+](=O)[O-])c2)cc1 3.84%, CC(=O)Oc1ccc(C(=O)Nc2cccnc2)cc1 11%, O=C(COc1ccc2ccccc2c1)NCCNC(=O)COc1ccc2ccccc2c1 33.9%, CNC(=O)C1=NCCCc2cc(OC)c(OC)cc21 -2.99%, O=C(NC1CCCCC1)N1CCN(c2ccc([N+](=O)[O-])cc2)CC1 -12.7%, COc1ccc(-n2nc(C(=O)c3cccs3)cc(-c3nc4ccccc4[nH]3)c2=N)cc1 3.98%, CNC(=S)N1N=C(c2cccs2)CC1c1ccc(F)cc1 (stereo unspecified) 22.4%, O=C(CN1C(=O)C2C3C=CC(C3)C2C1=O)NCCC1=CCCCC1 (stereo unspecified) 21.8%, O=C(COC(=O)c1ccc(S(=O)(=O)NCc2ccco2)cc1)Nc1ccc(Cl)cn1 -7.56%, O=C(CN(Cc1cccs1)C(=O)CNS(=O)(=O)c1ccccc1)NCc1ccco1 5.03%, CCOc1ccc(NC(=O)Cn2cc(C(=O)CC)c3ccccc32)cc1 7.48%, Cc1ccnc(NC(=O)c2cccc(NC(=O)c3ccc(Cl)c(Cl)c3)c2)c1 15.1%, CC(=O)Nc1ccc(OCC(O)CNC(C)C)cc1 (stereo unspecified) 9.4%, Cc1cc(OCC(=O)Nc2cnn(CCCC(=O)O)c2)ccc1Cl -10.7%, COc1ccc(NC(=O)Cn2nnc(C(=O)NCc3ccccc3)c2N)c(OC)c1 8.34%, COC(=O)c1cccc(COC(=O)c2ccccc2NC(=O)c2ccco2)c1 -0.414%, COc1cccc(-c2nc(NCc3ccccc3)c3ccccc3n2)c1O 21.1% [at 11 µM], O=C(Nc1ccc2c(c1)C(=O)OC2)c1ccc(C(F)(F)F)cc1 -6.81%, COc1ccc(NC(=O)C[C@H]2C(=O)N(CCc3ccccc3)C[C@@H]2c2ccc(OC)cc2)cc1 18.3%, COc1ccc(C(CNC(=O)Nc2ccccc2)N2CCN(C)CC2)cc1 (stereo unspecified) -9.47%, COc1ccc(NC(=O)NCCN2CCc3ccccc3C2)cc1 -2.14%, Cn1cccc1CC(=O)NNC(=S)Nc1ccccc1Cl 3.06%, C=CCN(c1ccc(C(=O)Nc2ccc3c(c2)n(C)c(=O)n3C)cc1)S(C)(=O)=O 22%, CCNc1nc(CN2CCOCC2)nc2sc3c(c12)CCC3 14.5%, COc1cccc(C2Nc3ccc4ccccc4c3C3=C2C(=O)CC(C)(C)C3)c1OCC(=O)O (stereo unspecified) 24.8%, O=C(CN1C(=O)CCOc2ccccc21)Nc1ccc(Cl)c(S(=O)(=O)N2CCOCC2)c1 -6.94%, COc1ccc(C(c2sc3nc(C)nn3c2O)N2CCC(C(N)=O)CC2)cc1OC (stereo unspecified) -11.1%, CC1=C(CC(=O)O)c2cc(F)ccc2C1=Cc1ccc(S(C)(=O)=O)cc1 1.68%, O=C(Nc1ncc(Br)s1)C(Cc1ccccc1)n1cccc1 (stereo unspecified) 1.83%, COc1ccc(NC(=O)N(CCN2CCCC2)Cc2cc3cc(OC)c(OC)cc3[nH]c2=O)cc1 -2.6%, CCOC(=O)c1cc(-c2ccccc2)n(CC(=O)Nc2cccc(OC)c2)c1C -5.78%, CC(=NNC(=S)N1CCCCCC1)c1cccc2cccnc12 53%, COc1ccc(OC)c(S(=O)(=O)NC(C)CCc2ccccc2)c1 (stereo unspecified) -3.32%, Cc1ccc2oc(C(=O)Nc3ccc(S(=O)(=O)Nc4onc(C)c4C)cc3)c(C)c2c1 4.12%, O=C(NCC1CCOCC1)c1ccc(OC2CCN(Cc3ccccn3)CC2)cc1 -4.71%, COCCCNCC1C(Oc2ccc(Cl)cc2)C(=O)N1c1ccccc1C (stereo unspecified) -5.79%, Cc1sc2ncn(CC(=O)N3CCC(C(N)=O)CC3)c(=O)c2c1S(=O)(=O)N1CCOCC1 -2.58%, Cc1ccc(CCNC(=O)CCc2nc3ccccc3[nH]2)cc1 17.2%, CN(C)S(=O)(=O)c1ccc(Cl)c(C(=O)NCCNC(=O)c2cc(S(=O)(=O)N(C)C)ccc2Cl)c1 10.7%, CCN(Cc1ccncc1)C(=O)CCc1ccccc1 5.62%, COc1cc(N)c(Cl)cc1C(=O)NC1CCN(Cc2ccccc2)CC1 47.7%, NC(=O)CC(NC(=O)c1ccccc1)c1ccc(NC2CCN(Cc3ccccc3)CC2)c([N+](=O)[O-])c1 (stereo unspecified) -11.4%, O=C(N/N=C(/CC(=O)c1cccs1)C(F)(F)F)c1ccc(O)cc1 2.98%, CN1CCN(CCOc2ccc(Cc3ccccc3)cc2)CC1 2.14%, Cn1c(=O)[nH]c(=O)c2c1nc(CN1CCOCC1)n2CCCc1ccccc1 16.2%, CCn1c2ccccc2c2cc(NC(=O)c3ccccc3-c3ccccc3C(=O)O)ccc21 10.4%, CS(=O)(=O)N(CC(=O)Nc1ccc(F)cc1F)C1CCCCC1 6.2%

Reference: PubChem BioAssay AID588343 (Broad Institute, 2011)
